# TSHR ag: TSH receptor (human) agonism; 73,000 compounds, 0.48% hits; AID 926; Potency, µM (top dose mostly 57.1 µM), inactives show top-dose activation, hits mostly activators; HEK293-CNG-TSHR cells (CNG channel as cAMP sensor), membrane potential dye, cAMP; P16473; active = well fitted activation curve with a large enough effect in the main read-out, with a control signal flat, not every such curve was filed as active; inconclusive = small, poorly fitted or top-dose-only effect, or a change in a side signal; inactive = no such curve, though single readings can be large or run the other way; % of control where 0% means no effect;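 note: the control signal comes from parental cells without the receptor; potency is the fitted concentration of half-maximal effect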
#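 HEK 293 cells stably expressing TSHR and a modified CNG channel, with CNG-only parental cells as counterscreen, were preloaded 60 min at room temperature with membrane potential dye containing 100 uM RO 20-1724. Compound exposure was 30 min, and depolarization was read as fluorescence at 590 nm.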
# Pol III holo inh: DNA polymerase III holoenzyme inhibition; 71,000 compounds, 0.25% hits; Potency, µM (series often up to 57.1 µM), inactives show top-dose activity change, negative = inhibition; reconstituted DNA polymerase III holoenzyme replication, biochemical; note: potency is the fitted concentration of half-maximal effect; % is set by controls: 0 for no effect and ±100 for the full control effect
#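 Reconstituted *E. coli* holoenzyme (0.35 nM Pol III, 1 nM beta, 154 nM SSB, 2 nM primase) was preincubated with compound for 15 min at RT. Synthesis on 1.4 nM ssM13Gori ran 35 min, then was stopped with PicoGreen/EDTA and read as dsDNA fluorescence.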
# HEK293 cAMP cs: counter-screen for TSHR agonists: cAMP increase in parental HEK293 | 73,000 compounds, 2.5% hits | AID 938 | parental HEK293 CNG cAMP sensor, membrane potential fluorescence | Potency, µM (top dose mostly 57.1 µM), for the others: at the highest dose activation, hits mostly activators; note: potency is the fitted concentration of half-maximal effect; % of control where 0% means no effect; nearly all actives have a fitted effect of over 55% in size
#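 Parental HEK 293 cells stably expressing a cAMP-gated CNG channel were loaded with membrane potential dye containing 100 uM RO 20-1724 for 60 min. Compound added for 30 min; depolarization read as fluorescence intensity at 590 nm.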
# TsaE inh: displaces an ADP probe from E. coli YjeE (TsaE); P0AF67; purified YjeE enzyme, qHTS inhibition assay; Potency, µM; 71,000 compounds, 0.05% hits; AID 605
#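 Purified YjeE (10 uM) with BODIPY Texas Red-labeled ADP probe (2 uM); compounds pin-transferred, 15 min at room temperature. Binding inhibition read as decreased fluorescence polarization; ADP titration as control.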
# BRCT inh green: BRCA1 BRCT-phosphoprotein interaction inhibition. 75,000 compounds, 0.05% hits. Potency, µM (doses to about 76.9 µM), for the others: top-dose activity change, negative = inhibition, hits mostly inhibitors. BRCA1 BRCT-phosphopeptide binding, green fluorescence polarization. P38398;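 note: potency is the fitted concentration of half-maximal effect; plate controls were peptide without protein for full effect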
#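 Compounds were incubated for 12 min at room temperature with a complex of 100 nM fluorescein-tagged pBACH1 decapeptide and 250 nM His-tagged BRCT protein. Buffer was phosphate pH 7.3 with EDTA, DTT and Tween 20. Disruption of binding lowers the polarization signal.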
# BRCT inh red: disrupts BRCA1 BRCT binding to phosphoprotein, red fluorophore readout; BRCT-phosphopeptide binding, red fluorescence polarization; Potency, µM (highest dose often 76.9 µM), for the others: at the highest dose activity change, negative = inhibition, hits mostly inhibitors; 75,000 compounds, 0.03% hits; AID 892; note: % is set by controls: 0 for no effect and ±100 for the full control effect
#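 Rhodamine-labelled pBACH1 10-mer (100 nM) bound to BRCT domain (100 nM) at pH 7.3; compounds incubated 12 min room temperature, polarization read. Free peptide defines full inhibition; unlabelled decapeptide titrated as control.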
# The depositor's hits bear a star; i = inactive; ? = inconclusive; . = no result given; ! = not active in a repeat; [ ] = dose if it differs, or a comment. Only some compounds are listed: those with a hit (about 3.2% of all), similar ones and a draw of the others. Unless noted, calls come from the whole dose curve; as a rule, active = well fitted curve in the direction sought with a large enough effect; inconclusive = small, poorly fitted or top-dose-only effect, or another doubt; inactive = no such curve, though single readings can be large; an effect the other way counts as inactive or inconclusive.
SMILES,TSHR ag,Pol III holo inh,HEK293 cAMP cs,TsaE inh,BRCT inh green,BRCT inh red
CCCCn1c(NC(=O)CC)c(C#N)c2nc3ccccc3nc21,?,-5%,25µM*,i,10%,-3%
NC(=O)CCn1nc(-c2ccccc2)c2ccccc2c1=O,-8%,-1%,7%,i,-3%,-1%
O=C(CN(Cc1cccs1)C(=O)CN1C(=O)COc2ccccc21)NCc1ccco1,?,-19%,16µM*,i,-2%,-1%
CCn1nnc(NC(=O)c2ccccc2Br)n1,?,-7%,32µM*,i,-2%,0%
CCCn1c(-c2ccc(F)cc2)nc2c(N3CCN(C)CC3)nc(C)nc21,?,-5%,16µM*,i,-2%,0%
c1cn(-c2ncnc3ccc(-c4ccoc4)cc23)cn1,1%,-9%,-2%,i,1%,-2%
O=c1c(-c2cccc(F)c2)nc2cncnc2n1C1CC1,-9%,5%,17%,i,-2%,-1%
COc1ccc(S(=O)(=O)N2CCC(C(=O)N3CCc4ccccc4C3)CC2)cc1,?,-5%,32µM*,i,-3%,0%
CC(=O)N[C@@H](CC(=O)O)C(=O)N[C@@H](CCC(=O)O)C(=O)O,-3%,20µM*!,1%,i,-2%,1%
CCC(c1nnnn1C1CCCCC1)N1CCN(C2CCCC2)CC1 (configuration not stated),?,-8%,5µM*,i,-1%,-1%
O=C(NC1CCCCC1)C(c1ccccc1F)N(Cc1ccco1)C(=O)Cn1nnc2ccccc21 (configuration not stated),?,-1%,20µM*,i,-3%,1%
CNCC[C@@H](Oc1ccccc1C)c1ccccc1,?,1%,32µM*,i,-2%,0%
COCCn1c(=O)c(-c2ccc(F)cc2)nc2cnc(N3CCOCC3)nc21,1%,-7%,2%,i,-2%,2%
COC(=O)[C@@]1(Cc2ccc(F)cc2)[C@H]2c3cc(C(=O)N4CCCC4)n(Cc4ccc(C)c(F)c4F)c3C[C@H]2CN1C(=O)c1ccccc1,?,-11%,?,i,-2%,0%
CCCn1c(SCC(=O)Nc2ccccc2-c2ccccc2)nnc1-c1ccoc1C,?,0%,16µM*,i,0%,0%
CCOC(=O)N/N=C1/C[C@@H](O)[C@@H](O)[C@@H]2[C@@H]3C(=O)N(C(C)(C)C)C(=O)[C@H]3CC[C@@H]12,-3%[11.4 µM],.,0%[11.4 µM],.,-1%[15.4 µM],-2%[15.4 µM]
CCCCCOc1ccc(C(=O)N(Cc2ccco2)C2CCS(=O)(=O)C2)cc1 (configuration not stated),?,-5%,25µM*,i,1%,1%
O=C(Nc1cccc(F)c1)N1CCCC2(CCN(C(=O)c3cc(C(F)(F)F)cc(C(F)(F)F)c3)CC2)C1,26%,-13%,13%,i,-4%,-2%
c1ccc(-c2c3ccccc3nc3[nH]c4ccccc4c23)cc1,?,-4%,10µM*,i,0%,-4%
CS(=O)(=O)c1ccc(CNC(=O)[C@H]2C[C@@H]2[C@H](NP(=O)(c2ccccc2)c2ccccc2)c2ccccc2)cc1,2%,-9%,-9%,i,0%,0%
Cc1ccc(Cn2c(SCC(C)C)nc3c2c(=O)n(C)c(=O)n3C)cc1,?,1%,25µM*,i,-1%,-1%
CC1(C(=O)NCc2cc(F)cc(C(F)(F)F)c2)C=CC2(CCCCC2)N1C(=O)c1ccccc1 (configuration not stated),15%,-1%,17%,i,0%,-1%
CSc1nnc2c3cc(F)ccc3n(Cc3ccccc3)c2n1,22%,-4%,29%,i,0%,-1%
Cc1nc(N2CCOCC2)c2nc(-c3ccccc3)n(CC(C)(C)CN(C)C)c2n1,5%,-6%,27%,i,-2%,1%
